Assay results reported in PubChem BioAssay AID1963321 (National Center for Advancing Translational Sciences (NCATS), 2024).
Results filed as inconclusive are left out. The source made the active and inactive calls. Calls come from the whole dose curve.

Molecular target: cAMP-dependent protein kinase catalytic subunit alpha (Homo sapiens) (UniProt P17612)
Experiment: Protein Kinase A (PKA-HiBiT) enzymatic inhibition screen - Functional assay
Details: luminescence; series mostly up to 57.5 µM
Source text: National Center for Advancing Translational Sciences (NCATS),
National Institute of Health (NIH), Maryland
Discovery and optimization of novel protein-binding ligands underlies many of the methods and applications of biology, drug discovery, clinical diagnostics, and environmental toxicology. Assays for detecting the interaction of, for example, a molecule with a macromolecular target also referred to here as the target of interest (TOI) is dependent on a compatible output technology. Depending on the nature and knowledge surrounding the TOI, whether a receptor, enzyme, regulatory subunit or scaffold, or a sequence-defined nucleic acid folded into a complex tertiary structure, assay strategies can vary widely.
Here we exploit ligand-biased changes in the structural dynamics of the target protein to control reporter alpha complementation allowing a non-competitive, non-functional, non-separation measure of ligand-target interaction.
Using a chemical library of >1,200 compounds enriched for scaffolds known to be associated with the inhibition of firefly luciferase (FLuc) activity (PubChem AIDs 2309) we first illustrate and compare the Structural Dynamics Response (SDR) assay vs. the standard functional FLuc enzyme assay (2). Secondly, we show the specificity and sensitivity of the SDR for the Abelson tyrosine kinase (ABL1) compared to the serine/threonine protein kinase A, using an enriched chemical library of 128 compounds selected, in part, for activity annotated with ABL1 kinase activity using the Pharos database (3).
(1) A. S. Dixon et al., NanoLuc Complementation Reporter Optimized for Accurate Measurement of Protein Interactions in Cells. ACS Chem Biol 11, 400-408 (2016).
Chemistry & Biology, 19, 1060 - 1072 (2012).
(3) K. J. Kelleher et al., Pharos 2023: an integrated resource for the understudied human proteome. Nucleic Acids Res 51, D1405-D1416 (2023).
PROTOCOL TABLE (as described by Inglese J, Shamu CE and Guy RK. 2007)
SEQUENCE No. (e.g., 1, 2, 3, etc.); […] (e.g., C. elegans, Compounds, Incubation, Read, etc.); VALUE and DESCRIPTION.
1. Reagent. Dispense 4 uL PKA-N-HiBiT enzyme per well at a final enzyme concentration of 10 nM in buffer with 87.5 uM ATP (functional assay) into columns 2-48 of four replicate Greiner 1536-well white,solid bottom high base, medium plates per assay. Dispense respective buffer without enzyme at 4 uL/well in column 1 of assay plates using BioRaptr 2.
2. Compounds. Library compounds added at 23 nL/well by pin transfer. DMSO neutral control and H-89 positive control added at 25 nL/well, transfer by Mosquito dispenser.
3. Incubation. Incubate enzyme and compounds at room temperature for 30 min, protect from light.
4. Reagent. (Functional assay) Transfer 25 nL of kemptide peptide substrate to each well of four replicate kinase assay plates with Mosquito dispenser.
5. Incubation. (Functional assay) Kinase Enzyme incubated with peptide substrate for 3 h at room temperature, protected from light.
6. Reagent. (Functional assay) Add 4 uL/well of Kinase-Glo Plus reagent (Promega) to kinase activity assay plates.
7. Detector. (Functional assay) Luminescence measured using CCD-based camera (ViewLux) with settings as follows: Exposure, 1 sec; Gain, High; Speed, Slow; Binning, 2X.
Inglese J, Shamu CE and Guy RK, Reporting data from high throughput screening of small molecule libraries, Nature Chemical Biology, 2007, 3(8): 438-441. doi.org/10.1038/nchembio0807-438.

Potency, inactive:
COc1cc2ncnc(Nc3ccc(F)c(Cl)c3)c2cc1OCCCN1CCOCC1
C=CC(=O)N1CCC[C@@H](n2nc(-c3cccc(C(=O)Nc4ccc(C(C)C)c(C)c4)c3)c3c(N)ncnc32)C1
C[C@@H](NC(=O)c1ncnc(N)c1Cl)c1ncc(C(=O)Nc2cc(C(F)(F)F)c(Cl)cn2)s1
Cn1cc(-c2cc3c(N4CCN(c5ncc([C@@](C)(N)c6ccc(F)cc6)cn5)CC4)ncnn3c2)cn1
COc1ccc(S(=O)(=O)N(C(C)=O)c2ccccc2/C=C/c2cc[n+]([O-])cc2)cc1
Cc1nc2ccc(-n3ncc(C(=O)c4cc5ccccc5[nH]4)c3N)cc2[nH]1
Cc1ccc(-n2nc(C(C)(C)C)cc2NC(=O)NCc2cc(F)ccc2Oc2ccc3c(cnn3CCO)c2)cc1
CNC(=O)c1ccccc1Nc1nc(Nc2ccc(N3CCOCC3)cc2OC)ncc1Cl
CN1CCN(Cc2ccc(-c3cnc4[nH]cc(-c5ccc6[nH]ccc6c5)c4c3)cc2)CC1
C=CC(=O)Nc1cccc(Oc2nc(Nc3ccc(N4CCN(C)CC4)cc3OC)ncc2Cl)c1
Cc1cccc(/C=N/Nc2cc(N3CCOCC3)nc(OCCc3ccccn3)n2)c1
COc1cc(NC(=O)c2cccc(-n3cc(NC(=O)Nc4cccc(C)c4)cn3)c2)cc(OC)c1OC
Cn1sc(=O)n(Cc2ccccc2)c1=O
COc1cc2ncnc(-n3nc(-c4ccccn4)nc3N)c2cc1OC
CN1CCN(C2CCC(n3cc(-c4ccc(Oc5ccccc5)cc4)c4c(N)ncnc43)CC2)CC1 (stereo not given)
Nc1ncc(-c2cnn(CCO)c2)c2scc(-c3ccc(NC(=O)Nc4cccc(F)c4)cc3)c12
CCNC(=O)Nc1ccc(-c2nc3c(c(N4CCOC[C@@H]4C)n2)CCN(c2ncccn2)C3)cc1
Cc1ccc(NC(=O)N2CCN(c3nc(N)nc4sc(-c5cccnc5)nc34)CC2)cc1
COc1cc(N2CCC(N3CCN(C)CC3)CC2)ccc1Nc1ncc(Cl)c(Nc2ccccc2P(C)(C)=O)n1
C#Cc1cccc(Nc2ncnc3cc4c(cc23)OCCOCCOCCO4)c1
O=C(Nc1ccc(OC(F)(F)F)cc1)c1sccc1NCc1ccnc2ccccc12
COc1cc2c(Oc3ccc4[nH]c(C)cc4c3F)ncnc2cc1OCCCN1CCCC1
CNc1ncc2cc(-c3cc(NC(=O)NCCC(C)(C)C)c(F)cc3C)c(C)nc2n1
Cc1cc(O)c2c(c1)C(=O)c1cc(O)cc(O)c1C2=O
Cc1cc(Nc2ncc3c(n2)N(C)C(=O)N(c2cc(NC(=O)c4cccc(C(F)(F)F)c4)ccc2C)C3)n(C)n1
O=C(NC1CCNCC1)c1[nH]ncc1NC(=O)c1c(Cl)cccc1Cl
FC(F)(F)c1ccc(/C=C/c2nc(COc3ccc(CCCCn4ccnn4)cc3)co2)cc1
Cc1cc(F)ccc1-c1nc(NC(CO)CO)nc2c1ccc(=O)n2-c1c(F)cccc1F
NC(=O)c1cccc(-c2cc(Nc3ccc(OC(F)(F)F)cc3)ncn2)c1
C[C@@H]1CCNC(=O)c2cc3ccc(C(=O)Nc4nc5ccccc5n4CCCN(C)C)cc3n21
O=C1CCC(N2C(=O)c3ccccc3C2=O)C(=O)N1 (stereo not given)
COc1cc2c(cc1OC)-c1[nH]nc(Nc3cccc(F)c3)c1C2
Cc1ccc(C(=O)Nc2ccc(Oc3cc4cnn(C)c4cc3-c3cn[nH]c3)c(F)c2)c(=O)n1-c1ccc(F)cc1
Cc1cc(Nc2ncc3cc(-c4c(Cl)cccc4Cl)c(=O)n(C)c3n2)ccc1F
CCn1c(=O)c(-c2ccc(Cl)cc2Cl)cc2cnc(Nc3ccc(N4CCNCC4)c(F)c3)nc21
COc1cc2nccc(Oc3ccc(NC(=O)Nc4ccc(F)cc4F)c(F)c3)c2cc1OC
Cc1[nH]c(/C=C2\C(=O)Nc3ccc(S(=O)(=O)Cc4c(Cl)cccc4Cl)cc32)c(C)c1C(=O)N1CCC[C@@H]1CN1CCCC1
O=c1c(O)c(-c2ccc(O)c(O)c2)oc2cc(O)cc(O)c12
Cc1cn(-c2cccc(NC(=O)c3ccc(C)c(Nc4nccc(-c5cccnc5)n4)c3)c2)cn1

Potency, active:
CCOc1ccn(-c2ccc(F)cc2)c(=O)c1C(=O)Nc1ccc(Oc2ccnc(N)c2Cl)c(F)c1 15.3 nM
